# According to PubChem BioAssay (Tox21):
# A number with no mark means an inactive call. Results filed as inconclusive are left out. A call without a number means that no potency is given here. Calls of active or inactive are those of the source. Calls come from the whole dose curve; as a rule, active = well fitted curve in the direction sought with a large enough effect in the repeat runs; inconclusive = weak or mixed curves; inactive = no such curve, though single readings can be large; an effect the other way counts as inactive or inconclusive.
# How the values were obtained:
# [1] = A CellTox Green Cytotoxicity Assay to monitor cytotoxicity in HEK293 cells - 40 hour (AID 1224871); note: nearly all actives have a fitted effect of over 45% in size; note: potency is the fitted concentration of half-maximal effect
# Procedure, shortened: (§1)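 HEK293 cells premixed with CellTox Green dye were seeded at 600 cells/well and left 5 h at 37 C/5% CO2 before pin transfer of 23 nL compound in DMSO. Fluorescence from dye bound to dead-cell DNA was read during 40 h treatment.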
# [2] = qHTS RealTime-Glo MT Cell Viability Assay in HEK293 cells - 16 hour (AID 1224872); note: nearly all actives have a fitted effect of over 50% in size; note: potency is the fitted concentration of half-maximal effect
# Procedure, shortened: (§2)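 HEK293 cells seeded with NanoLuc/prosubstrate reagent, rested 5 h at 37 C, then dosed and kept at 37 C up to 40 h. Nonlytic real-time luminescence from viable cells read at 0, 8, 16, 24, 32 and 40 h.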
# [3] = qHTS RealTime-Glo MT Cell Viability Assay in HEK293 cells - 40 hour (AID 1224874); details: RealTime-Glo luminescence; max response: hits give low values; note: nearly all actives have a fitted effect of over 50% in size; note: potency is the fitted concentration of half-maximal effect
# Procedure, shortened: (§3)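 HEK293 cells mixed with RealTime-Glo reagents (NanoLuc plus cell-permeant prosubstrate) at 600 cells/well, preincubated 5 h at 37 C/5% CO2, then given 23 nL compound in DMSO. Nonlytic luminescence from viable cells was read at 0, 8, 16, 24, 32 and 40 h.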
# [4] = A CellTox Green Cytotoxicity Assay to monitor cytotoxicity in HEK293 cells - 24 hour (AID 1224875); note: series mostly up to about 77 µM; nearly all actives have a fitted effect of over 45% in size
# Procedure, shortened: as §1
# [5] = A CellTox Green Cytotoxicity Assay to monitor cytotoxicity in HepG2 cells - 16 hour (AID 1224876); note: nearly all actives have a fitted effect of over 45% in size; note: potency is the fitted concentration of half-maximal effect
# Procedure, shortened: (§4)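 HepG2 cells were seeded together with the CellTox Green dye at 600 cells/well, left 5 h at 37 C/5% CO2, then given compounds in DMSO. Fluorescence from dye bound to dead-cell DNA was read repeatedly over 40 h of treatment at 37 C.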
# [6] = qHTS RealTime-Glo MT Cell Viability Assay in HepG2 cells - 32 hour (AID 1224877); note: nearly all actives have a fitted effect of over 55% in size
# Procedure, shortened: (§5)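 HepG2 cells (600/well) were dispensed with RealTime-Glo reagents, incubated 5 h at 37 °C, then treated with compounds in DMSO for up to 40 h. Nonlytic NanoLuc luminescence reflecting viable cells was read at each stated time point.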
# [7] = A CellTox Green Cytotoxicity Assay to monitor cytotoxicity in HepG2 cells - 24 hour (AID 1224878); note: nearly all actives have a fitted effect of over 45% in size
# Procedure, shortened: as §4
# [8] = A CellTox Green Cytotoxicity Assay to monitor cytotoxicity in HepG2 cells - 40 hour (AID 1224879); note: nearly all actives have a fitted effect of over 40% in size; note: potency is the fitted concentration of half-maximal effect
# Procedure, shortened: as §4
# [9] = qHTS RealTime-Glo MT Cell Viability Assay in HEK293 cells - 0 hour (AID 1224880)
# Procedure, shortened: as §3
# [10] = A CellTox Green Cytotoxicity Assay to monitor cytotoxicity in HEK293 cells - 32 hour (AID 1224881); note: nearly all actives have a fitted effect of over 40% in size
# Procedure, shortened: as §1
# [11] = A CellTox Green Cytotoxicity Assay to monitor cytotoxicity in HepG2 cells - 0 hour (AID 1224882); note: nearly all actives have a fitted effect of over 35% in size
# Procedure, shortened: as §4
# [12] = A CellTox Green Cytotoxicity Assay to monitor cytotoxicity in HepG2 cells - 32 hour (AID 1224883); note: nearly all actives have a fitted effect of over 50% in size; note: potency is the fitted concentration of half-maximal effect
# Procedure, shortened: as §4
# [13] = A CellTox Green Cytotoxicity Assay to monitor cytotoxicity in HEK293 cells - 8 hour (AID 1224884); note: nearly all actives have a fitted effect of over 35% in size
# Procedure, shortened: as §1
# [14] = qHTS RealTime-Glo MT Cell Viability Assay in HepG2 cells - 16 hour (AID 1224885); note: nearly all actives have a fitted effect of over 50% in size
# Procedure, shortened: as §5
# [15] = qHTS RealTime-Glo MT Cell Viability Assay in HEK293 cells - 24 hour (AID 1224886)
# Procedure, shortened: as §2
# [16] = qHTS RealTime-Glo MT Cell Viability Assay in HEK293 cells - 8 hour (AID 1224887)
# Procedure, shortened: as §3
# [17] = A CellTox Green Cytotoxicity Assay to monitor cytotoxicity in HEK293 cells - 16 hour (AID 1224888); note: nearly all actives have a fitted effect of over 35% in size
# Procedure, shortened: as §1
# [18] = qHTS RealTime-Glo MT Cell Viability Assay in HepG2 cells - 0 hour (AID 1224889); note: nearly all actives have a fitted effect of over 50% in size
# Procedure, shortened: as §5
# [19] = qHTS RealTime-Glo MT Cell Viability Assay in HepG2 cells - 8 hour (AID 1224873); note: nearly all actives have a fitted effect of over 55% in size
# Procedure, shortened: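 HepG2 cells (600/well) mixed with RealTime-Glo MT reagent, settled 5 h at 37 C/5% CO2 before compound addition. Nonlytic NanoLuc luminescence from viable-cell prosubstrate reduction read repeatedly during 40 h treatment at 37 C.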
# [20] = A CellTox Green Cytotoxicity Assay to monitor cytotoxicity in HepG2 cells - 8 hour (AID 1224890); note: nearly all actives have a fitted effect of over 45% in size
# Procedure, shortened: as §4
compound,measurement,setting,value
CCCCCCC(CCCCCCCCCCC(=O)OCC(COC(C)=O)OC(C)=O)OC(C)=O (configuration not stated),Potency,[1],inactive
same,Potency,[2],inactive
same,max response,[3],14.5%
same,Potency,[4],inactive
same,Potency,[5],inactive
same,Potency,[6],inactive
same,Potency,[7],inactive
same,Potency,[8],inactive
same,outcome,[9],inactive
same,Potency,[10],inactive
same,Potency,[11],inactive
same,Potency,[12],inactive
same,Potency,[13],inactive
same,outcome,[14],inactive
same,Potency,[15],inactive
same,Potency,[16],inactive
same,Potency,[17],inactive
same,Potency,[18],inactive
CC(C)(O)Cc1ccccc1,Potency,[1],inactive
same,Potency,[2],inactive
same,outcome,[19],inactive
same,Potency,[4],inactive
same,Potency,[5],inactive
same,Potency,[6],inactive
same,Potency,[7],inactive
same,Potency,[8],inactive
same,outcome,[9],inactive
same,Potency,[10],inactive
same,Potency,[11],inactive
same,Potency,[12],inactive
same,Potency,[13],inactive
same,outcome,[14],inactive
same,Potency,[16],inactive
same,Potency,[17],inactive
same,Potency,[18],inactive
same,Potency,[20],inactive
C[C@H](O)C(=O)Nc1c(I)c(C(=O)NC(CO)CO)c(I)c(C(=O)NC(CO)CO)c1I,Potency,[1],inactive
same,Potency,[2],inactive
same,max response,[3],4.24%
same,Potency,[4],inactive
same,Potency,[5],inactive
same,Potency,[6],inactive
same,Potency,[7],inactive
same,Potency,[8],inactive
same,outcome,[9],inactive
same,Potency,[10],inactive
same,Potency,[11],inactive
same,Potency,[12],inactive
same,Potency,[13],inactive
same,outcome,[14],inactive
same,Potency,[15],inactive
same,Potency,[16],inactive
same,Potency,[17],inactive
same,Potency,[18],inactive
same,Potency,[20],inactive
C1COCCO1,Potency,[1],inactive
same,Potency,[2],inactive
same,outcome,[19],inactive
same,max response,[3],4.29%
same,Potency,[4],inactive
same,Potency,[5],inactive
same,Potency,[8],inactive
same,outcome,[9],inactive
same,Potency,[10],inactive
same,Potency,[11],inactive
same,Potency,[13],inactive
same,outcome,[14],inactive
same,Potency,[16],inactive
same,Potency,[18],inactive
same,Potency,[20],inactive
CCCCc1ccc(N)cc1,Potency,[1],inactive
same,Potency,[2],inactive
same,outcome,[19],inactive
same,Potency,[4],inactive
same,Potency,[5],inactive
same,Potency,[6],inactive
same,Potency,[7],inactive
same,Potency,[8],inactive
same,outcome,[9],inactive
same,Potency,[10],inactive
same,Potency,[11],inactive
same,Potency,[12],inactive
same,Potency,[13],inactive
same,outcome,[14],inactive
same,Potency,[16],inactive
same,Potency,[17],inactive
same,Potency,[18],inactive
same,Potency,[20],inactive
O=C1OC(=O)c2cc([N+](=O)[O-])ccc21,Potency,[1],inactive
same,Potency,[2],inactive
same,max response,[3],13%
same,Potency,[4],inactive
same,Potency,[5],inactive
same,Potency,[6],inactive
same,Potency,[7],inactive
same,Potency,[8],inactive
same,outcome,[9],inactive
same,Potency,[10],inactive
same,Potency,[11],inactive
same,Potency,[12],inactive
same,Potency,[13],inactive
same,outcome,[14],inactive
same,Potency,[16],inactive
same,Potency,[18],inactive
same,Potency,[20],inactive
CC(C)(C)N(CCO)CCO,Potency,[1],inactive
same,Potency,[2],inactive
same,outcome,[19],inactive
same,max response,[3],0.933%
same,Potency,[4],inactive
same,Potency,[5],inactive
same,Potency,[7],inactive
same,Potency,[8],inactive
same,outcome,[9],inactive
same,Potency,[10],inactive
same,Potency,[11],inactive
same,Potency,[13],inactive
same,outcome,[14],inactive
same,Potency,[15],inactive
same,Potency,[16],inactive
same,Potency,[17],inactive
same,Potency,[18],inactive
same,Potency,[20],inactive
C=CCSCC1Nc2cc(Cl)c(S(N)(=O)=O)cc2S(=O)(=O)N1 (configuration not stated),Potency,[1],inactive
same,Potency,[2],inactive
same,outcome,[19],inactive
same,max response,[3],10.2%
same,Potency,[4],inactive
same,Potency,[5],inactive
same,Potency,[7],inactive
same,Potency,[8],inactive
same,outcome,[9],inactive
same,Potency,[10],inactive
same,Potency,[11],inactive
same,Potency,[13],inactive
same,outcome,[14],inactive
same,Potency,[15],inactive
same,Potency,[16],inactive
same,Potency,[17],inactive
same,Potency,[18],inactive
Cc1nccn1CC1CCc2c(c3ccccc3n2C)C1=O (configuration not stated),Potency,[1],inactive
same,Potency,[2],inactive
same,max response,[3],-14.4%
same,Potency,[4],inactive
same,Potency,[5],inactive
same,Potency,[6],inactive
same,Potency,[7],inactive
same,Potency,[8],inactive
same,outcome,[9],inactive
same,Potency,[10],inactive
same,Potency,[11],inactive
same,Potency,[12],inactive
same,Potency,[13],inactive
same,outcome,[14],inactive
same,Potency,[15],inactive
same,Potency,[16],inactive
same,Potency,[18],inactive
same,Potency,[20],inactive
CCN1CCCC1CNC(=O)c1cc(S(N)(=O)=O)ccc1OC (configuration not stated),Potency,[1],inactive
same,Potency,[2],inactive
same,outcome,[19],inactive
same,Potency,[4],inactive
same,Potency,[5],inactive
same,Potency,[6],inactive
same,Potency,[7],inactive
same,Potency,[8],43.6 µM (active)
same,outcome,[9],inactive
same,Potency,[10],inactive
same,Potency,[11],inactive
same,Potency,[12],inactive
same,outcome,[14],inactive
same,Potency,[16],inactive
same,Potency,[17],inactive
same,Potency,[18],inactive
same,Potency,[20],inactive
CCN(CC)C(=O)c1ccc(O)c(OC)c1,Potency,[1],inactive
same,Potency,[2],inactive
same,max response,[3],1.73%
same,Potency,[4],inactive
same,Potency,[5],inactive
same,Potency,[6],inactive
same,Potency,[7],inactive
same,Potency,[8],inactive
same,outcome,[9],inactive
same,Potency,[10],inactive
same,Potency,[11],inactive
same,Potency,[12],inactive
same,Potency,[13],inactive
same,outcome,[14],inactive
same,Potency,[15],inactive
same,Potency,[16],inactive
same,Potency,[17],inactive
same,Potency,[18],inactive
same,Potency,[20],inactive
CN(C)C(=O)C(CCN1CCC(O)(c2ccc(Cl)cc2)CC1)(c1ccccc1)c1ccccc1,Potency,[1],26.8 µM (active)
same,Potency,[2],8.49 µM (active)
same,outcome,[19],inactive
same,Potency,[3],10.7 µM (active)
same,Potency,[5],10.7 µM (active)
same,Potency,[8],23.9 µM (active)
same,outcome,[9],inactive
same,Potency,[12],19 µM (active)
same,Potency,[13],inactive
same,Potency,[17],inactive
same,Potency,[18],inactive
CCCCCCCCCCCCCCCCCC(=O)OCCCCCCCCCCCCCC(C)C,Potency,[1],inactive
same,Potency,[2],inactive
same,max response,[3],1.07%
same,Potency,[4],inactive
same,Potency,[5],inactive
same,Potency,[6],inactive
same,Potency,[7],inactive
same,Potency,[8],inactive
same,outcome,[9],inactive
same,Potency,[10],inactive
same,Potency,[11],inactive
same,Potency,[12],inactive
same,Potency,[13],inactive
same,outcome,[14],inactive
same,Potency,[15],inactive
same,Potency,[16],inactive
same,Potency,[17],inactive
same,Potency,[18],inactive
same,Potency,[20],inactive
COc1ccc(COC=O)cc1,Potency,[1],inactive
same,Potency,[2],inactive
same,outcome,[19],inactive
same,Potency,[4],inactive
same,Potency,[5],inactive
same,Potency,[6],inactive
same,Potency,[8],inactive
same,outcome,[9],inactive
same,Potency,[10],inactive
same,Potency,[11],inactive
same,Potency,[13],inactive
same,outcome,[14],inactive
same,Potency,[15],inactive
same,Potency,[16],inactive
same,Potency,[18],inactive
same,Potency,[20],inactive
COc1cc(C(=O)N2CCOCC2)cc(OC)c1OC,Potency,[1],inactive
same,Potency,[2],inactive
same,outcome,[19],inactive
same,max response,[3],11.2%
same,Potency,[4],inactive
same,Potency,[5],inactive
same,Potency,[7],inactive
same,Potency,[8],inactive
same,outcome,[9],inactive
same,Potency,[10],inactive
same,Potency,[11],inactive
same,Potency,[12],inactive
same,outcome,[14],inactive
same,Potency,[15],inactive
same,Potency,[17],inactive
same,Potency,[18],inactive
same,Potency,[20],inactive
